Source: PubChem BioAssay (NCATS)
Several values for one entry are separate records, joined by “and”; a condition that tells them apart may be missing. Equal entries are not always repeated. Inconclusive results are not listed. Activity calls are given as the source filed them. Unless noted, calls follow the shape of the dose curve; as a rule, active = well fitted curve in the direction sought with a large enough effect; inconclusive = small, poorly fitted or top-dose-only effect, or another doubt; inactive = no such curve, though single readings can be large; an effect the other way counts as inactive or inconclusive.

Key:
[1] = molecular target: Lysosomal acid glucosylceramidase (Homo sapiens) (UniProt P04062); assay: Glucocerebrosidase-p2 (AID 348; in the data active = potency below about 10 µM; also: potency is read from the fitted curve at half-maximal effect); details: purified GBA, blue fluorogenic substrate, 40 min
Method in brief: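 Normal human glucocerebrosidase (0.2 nM) with blue fluorogenic substrate (80 uM final) in citrate/phosphate pH 5.9 with 10mM sodium taurocholate, 0.01% tween-20; 40 min RT, NaOH/glycine stop; fluorescence Ex 365/Em 440; AC50 from a titration from 0.6 nM upwards.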

[2] = AP1 Signaling Pathway (AID 357; active = well fitted curve in either direction with a large enough effect, not every such curve was filed as active;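 also: ME-180 reporter cells stimulated with EGF at its EC50 level; % is scaled to controls: 0 for no effect and ±100 for the full control effect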); details: ME-180 AP-1-bla reporter, EGF-induced, beta-lactamase ratio, 5 h; at 7.69 µM (top of the series) unless noted
Method in brief: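 In this screen, ME-180 cells in Opti-MEM with 0.5% dialyzed FBS received EC50 EGF and compound titrations for 5 h. AP-1 reporter beta-lactamase was detected via CCF4 ratio, giving AC50 for positive and negative modulators.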

[3] = molecular target: Cytochrome P450 1A2 (Homo sapiens) (UniProt P05177); assay: p450-cyp1a2 (AID 410; calls by dose curve; also: potency is read from the fitted curve at half-maximal effect); details: recombinant CYP1A2, luciferin-ME demethylation, luminescence; series mostly up to 57 µM
Method in brief: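 Read-out is luminescence from luciferin produced by CYP1A2 demethylation of Luciferin-ME (100uM, at Km). Detection reagent stopped the 60 min NADPH-dependent reaction; signals were normalized to 57 uM furafylline.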

[4] = NFAT Signaling Pathway (AID 444; active = well fitted curve in either direction with a large enough effect, not every such curve was filed as active;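 also: carbachol stimulus at about its EC50 of 1 µM final; % is scaled to controls: 0 for no effect and ±100 for the full control effect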); details: Jurkat NFAT-bla M1, carbachol, beta-lactamase ratio, 5 h; at 7.69 µM (top of the series) unless noted
Method in brief: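 Read-out: CCF4 FRET ratio (460 nm/530 nm) after 1 h RT dye loading, used for %activity and AC50 from titration series. Cells: Jurkat NFAT-β-lactamase/M1 line, treated with compound plus 1 uM carbachol for 5 h, 37 °C.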

[5] = Stat Signaling Pathway (AID 446; active = well fitted curve in either direction with a large enough effect, not every such curve was filed as active;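 also: ME-180 cervical cancer cells given 40 pM IL-6 alongside compound; SIE-controlled beta-lactamase reporter measured as 460/530 nm FRET emission ratio; % is scaled to controls: 0 for no effect and ±100 for the full control effect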); details: ME-180 (cervical carcinoma) SIE beta-lactamase reporter, IL-6 stimulated, 5 h; at 7.69 µM (top of the series) unless noted
Method in brief: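 Emission at 460 and 530 nm (excitation 405 nm) reports SIE-controlled beta-lactamase in ME-180 cells. Cells received compound with 40 pM IL-6 for 5 hrs at 37 C; data scaled between 300 pM IL-6 and 125 nM JAK-inhibitor controls.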

[6] = molecular target: Glucocorticoid receptor (Homo sapiens) (UniProt P04150); assay: GR-EFC Redistribution (AID 451; calls by dose curve; also: potency is read from the fitted curve at half-maximal effect); details: CHO-K1 GR-EFC translocation, beta-gal luminescence, 2 h
Method in brief: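 Translocation of GR-ED fusion to nuclear EA restores b-gal, read by luminescence after 1 h room-temperature detection. Engineered CHO-K1 biosensor cells, 1,000/well, exposed 2 h at 37 C to titrations up to 46 uM final.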

[7] = molecular target: 3',5'-cyclic-AMP phosphodiesterase 4B (Homo sapiens) (UniProt Q07343); assay: qHTS Assay for Inhibitors of PDE-IV (AID 607; active = well fitted activation curve with a large enough effect in the main read-out, with a control signal flat, not every such curve was filed as active; also: % of control where 0% means no effect); details: HEK293 ACTOne CNG channel cells, membrane potential fluorescence; series mostly up to 22.9 µM
Method in brief: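 The readout is membrane depolarisation from a cAMP-sensing CNG channel, detected with a potential dye at ex 535/em 590. Cells were HEK293-derived (endogenous PDE-IV) at 1000 cells/well, titrated up to 22.9 uM final.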

[8] = molecular target: Cytochrome P450 3A4 (Homo sapiens) (UniProt P08684); assay: qHTS Assay for Activators of Cytochrome P450 3A4 (AID 885); details: recombinant CYP3A4, Luciferin-PPXE luminescence, 60 min; series mostly up to 57.1 µM; also: nearly all actives have a fitted effect of over 65% in size
Method in brief: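 Activators are scored by enhanced luminescence from CYP3A4 conversion of luciferin-PPXE (25uM, equal to KM) to luciferin, after 60 min at RT with an NADPH-regenerating system.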

[9] = Confirmation and Secondary Assay for Modulators of Hemoglobin Beta Chain Splicing at IVS2 654 locus (AID 910); details: HeLa EGFP-654 splicing reporter, GFP fluorescence, 48 h; series mostly up to 38.3 µM;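 also: HeLa cells stably carrying EGFP split by mutant beta-globin IVS2-654 intron; per-well total GFP intensity by laser scanning cytometry after 2-day treatment; % of control where 0% means no effect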
Method in brief: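 Readout: per-well total peak green fluorescence (488 nm ex, 500–520 nm em) from objects 5–250 µm, reflecting correct splicing of an EGFP-654 reporter. Compounds were applied for 2 days at 37 °C to overnight-plated HeLa EGFP-654 cells; controls were DMSO and 500 nM IVS2-654 PNA.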

[10] = qHTS Assay for Lipid Storage Modulators (AID 1519; calls by dose curve); details: Drosophila S3 cells, BODIPY lipid droplet/cell ratio, laser cytometry, cells loaded with oleic acid; for activity change, negative = inhibition: at 57.5 µM (top of the series)
Method in brief: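 Cells seeded at 5,000 per well were treated with compounds over a concentration series and loaded with oleic acid (400 uM, as added). Lipid droplet fluorescence (488 nm excitation, 500-530 nm channel) was read by laser-scanning cytometry and normalized to 20 uM Triacsin C.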

[11] = molecular target: Ubiquitin carboxyl-terminal hydrolase 1 (Homo sapiens) (UniProt O94782); assay: Inhibitors of USP1/UAF1: Pilot qHTS (AID 504865); details: purified USP1/UAF1, Ub-rhodamine cleavage fluorescence; series mostly up to 54.9 µM;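 also: rhodamine fluorescence freed from ubiquitin-rhodamine substrate followed over time; top concentration of the series differs between compounds; % is scaled to controls: 0 for no effect and ±100 for the full control effect; nearly all actives have a fitted effect of over 35% in size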
Method in brief: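 Kinetic fluorescence assay: 1nM USP1/UAF1, 15 min compound preincubation, then 150nM Ub-Rho; 480/540 nm.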

[12] = Counterscreen qHTS for small molecule stabilizers of the endoplasmic reticulum resident proteome: GLuc-NoTag assay (AID 1508627); details: Gaussia luciferase NoTag secretion counterscreen, luminescence, thapsigargin 100 nM for final 4 h; series mostly up to 76.4 µM; also: potency is read from the fitted curve at half-maximal effect;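 as to activity change, negative = inhibition: SH-SY5Y cells given compound then 100 nM thapsigargin to empty ER calcium; 0% = thapsigargin alone and -100% = DMSO vehicle control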
Method in brief: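 Counterscreen line: SH-SY5Y-GLuc-NoTag cells, treated with compound 19 hr before a 4 hr, 100 nM thapsigargin calcium depletion. Secreted Gaussia luciferase in the medium was measured by luminescence after coelenterazine was added (0.07x final), with cells unlysed.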

[13] = Cell Viability qHTS for small molecule stabilizers of the endoplasmic reticulum resident proteome (AID 1508629); details: cell viability counter-screen, 100 nM thapsigargin for final 4 h;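 also: human SH-SY5Y neuroblastoma cells carrying the GLuc-SERCaMP reporter; compound exposure about 46 h in total before the viability read; % is scaled to controls: 0 for no effect and ±100 for the full control effect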
[14] = molecular target: Mitogen-activated protein kinase 10 (Mus musculus) (UniProt Q61831); assay: JNK3 AlphaScreen Assay (AID 530; active = well fitted curve in either direction with a large enough effect, not every such curve was filed as active); details: JNK3 lysate, c-Jun phosphorylation; series mostly up to 57.1 µM
Method in brief: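 Kinase buffer: 20 mM Tris-HCl pH 7.6, 10 mM MgCl2, 1 mM DTT, 0.1 mM Na3VO4, 0.01% Tween-20; ATP 10 uM. Substrate biotin-GST-cJun(1-79), enzyme from activated HepG2 lysates. Detection by Ser73 phospho-antibody AlphaScreen.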

[15] = molecular target: Cytochrome P450 3A4 (Homo sapiens) (UniProt P08684); assay: qHTS Assay for Inhibitors and Substrates of Cytochrome P450 3A4 (AID 884); details: recombinant CYP3A4, Luciferin-PPXE luminescence; series mostly up to 57.1 µM; also: potency is read from the fitted curve at half-maximal effect; nearly all actives have a fitted effect of over 50% in size
Method in brief: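 Luminescent readout of luciferin produced by CYP3A4 (20 nM) dealkylation of Luciferin-PPXE, 25 uM (its KM). NADPH-driven reaction ran 60 min at RT after 10 min compound preincubation; data scaled to 57 uM ketoconazole as 100% inhibition.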

[16] = Confirmatory qHTS for small molecule stabilizers of the endoplasmic reticulum resident proteome: Secreted ER Calcium Modulated Protein (SERCaMP) assay (AID 1508628); details: SERCaMP secreted luciferase ER calcium/proteostasis reporter; series mostly up to 76.3 µM; also: nearly all actives have a fitted effect of over 40% in size; also: potency is read from the fitted curve at half-maximal effect
Method in brief: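 GLuc-SERCaMP-expressing SH-SY5Y cells, pretreated 16 h with compound, are challenged with thapsigargin to empty ER calcium stores; after 4 h, coelenterazine is added directly to the medium and luminescence is imaged.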

[17] = molecular target: Glucocorticoid receptor (Homo sapiens) (UniProt P04150); assay: GR-GFP Redistribution (AID 450;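 active = compounds whose dose series gives a full or clear partial fitted curve of increased nuclear translocation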; also: potency is read from the fitted curve at half-maximal effect); details: U2OS GR-GFP nuclear translocation, laser cytometry, 2 h
[18] = molecular target: Dual specificity protein kinase CLK4 (Homo sapiens) (UniProt Q9HAZ1); assay: qHTS Assay for Inhibitors of CDC-like Kinase 4 (Kinase-Glo Assay) (AID 1770); details: recombinant Clk4, Kinase-Glo ATP depletion luminescence; series mostly up to 66.7 µM; also: % is scaled to controls: 0 for no effect and ±100 for the full control effect; nearly all actives have a fitted effect of over 65% in size
Method in brief: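 Inhibition was judged from remaining ATP, measured by Ultra-Glo luciferase bioluminescence after Clk4 (25 nM) had acted on RS peptide at 1 uM ATP for 4.5 hours, room temperature.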

[19] = molecular target: Dual specificity protein kinase CLK4 (Homo sapiens) (UniProt Q9HAZ1); assay: qHTS Assay for Inhibitors of CDC-like Kinase 4 (ADP-Glo Assay) (AID 1771); details: recombinant CLK4, ADP-Glo luminescence; series mostly up to 80 µM; also: % is scaled to controls: 0 for no effect and ±100 for the full control effect; nearly all actives have a fitted effect of over 70% in size
Method in brief: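 In this ADP-Glo format, 1 uM ATP and 100 uM RS peptide served as substrates for 25 nM Clk4 in Mg2+/EGTA/DTT/Triton buffer; reactions ran 1 hr at room temperature before luminescent ADP quantification.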

[20] = molecular target: Dual specificity protein kinase CLK4 (Homo sapiens) (UniProt Q9HAZ1); assay: qHTS Assay for Inhibitors of CDC-like Kinase 4 (ADP-FP Assay) (AID 1795); details: Transcreener ADP fluorescence polarization; series mostly up to 50 µM;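 also: recombinant human CLK4 phosphorylating RS repeat peptide at 1 µM ATP; % is scaled to controls: 0 for no effect and ±100 for the full control effect; nearly all actives have a fitted effect of over 60% in size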
Method in brief: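 Inhibition of ADP formation by 6.25 nM Clk4 is measured using 1 uM ATP and 100 uM RS repeat peptide over one hour. Produced ADP displaces a fluorescent tracer from antibody, lowering polarization.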

[21] = measured here: cell count channel max response
[22] = measured here: lipid channel max response

Sequence of Glucocorticoid receptor (Homo sapiens) (P04150 whole entry, looked up, the tested form may be a part): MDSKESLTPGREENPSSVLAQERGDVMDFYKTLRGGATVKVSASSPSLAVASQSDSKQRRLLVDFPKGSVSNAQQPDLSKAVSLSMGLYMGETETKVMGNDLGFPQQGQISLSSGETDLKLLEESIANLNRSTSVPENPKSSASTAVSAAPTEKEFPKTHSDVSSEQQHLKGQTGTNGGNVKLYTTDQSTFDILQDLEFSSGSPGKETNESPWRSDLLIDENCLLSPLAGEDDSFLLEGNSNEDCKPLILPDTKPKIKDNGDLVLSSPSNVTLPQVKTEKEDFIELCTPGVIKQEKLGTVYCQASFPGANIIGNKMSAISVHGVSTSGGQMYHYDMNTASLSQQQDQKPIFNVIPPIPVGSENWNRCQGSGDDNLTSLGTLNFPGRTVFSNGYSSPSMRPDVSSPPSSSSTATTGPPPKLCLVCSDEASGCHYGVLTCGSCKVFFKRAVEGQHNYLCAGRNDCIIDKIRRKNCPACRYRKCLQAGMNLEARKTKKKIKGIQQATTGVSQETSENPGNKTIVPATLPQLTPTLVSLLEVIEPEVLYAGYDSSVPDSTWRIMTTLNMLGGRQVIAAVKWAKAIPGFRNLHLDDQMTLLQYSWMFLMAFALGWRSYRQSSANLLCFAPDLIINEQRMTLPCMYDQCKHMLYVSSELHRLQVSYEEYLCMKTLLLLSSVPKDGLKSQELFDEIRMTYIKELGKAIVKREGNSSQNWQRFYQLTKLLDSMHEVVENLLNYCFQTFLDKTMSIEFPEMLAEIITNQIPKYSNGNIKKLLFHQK
Sequence of Ubiquitin carboxyl-terminal hydrolase 1 (Homo sapiens) (O94782 whole entry, looked up): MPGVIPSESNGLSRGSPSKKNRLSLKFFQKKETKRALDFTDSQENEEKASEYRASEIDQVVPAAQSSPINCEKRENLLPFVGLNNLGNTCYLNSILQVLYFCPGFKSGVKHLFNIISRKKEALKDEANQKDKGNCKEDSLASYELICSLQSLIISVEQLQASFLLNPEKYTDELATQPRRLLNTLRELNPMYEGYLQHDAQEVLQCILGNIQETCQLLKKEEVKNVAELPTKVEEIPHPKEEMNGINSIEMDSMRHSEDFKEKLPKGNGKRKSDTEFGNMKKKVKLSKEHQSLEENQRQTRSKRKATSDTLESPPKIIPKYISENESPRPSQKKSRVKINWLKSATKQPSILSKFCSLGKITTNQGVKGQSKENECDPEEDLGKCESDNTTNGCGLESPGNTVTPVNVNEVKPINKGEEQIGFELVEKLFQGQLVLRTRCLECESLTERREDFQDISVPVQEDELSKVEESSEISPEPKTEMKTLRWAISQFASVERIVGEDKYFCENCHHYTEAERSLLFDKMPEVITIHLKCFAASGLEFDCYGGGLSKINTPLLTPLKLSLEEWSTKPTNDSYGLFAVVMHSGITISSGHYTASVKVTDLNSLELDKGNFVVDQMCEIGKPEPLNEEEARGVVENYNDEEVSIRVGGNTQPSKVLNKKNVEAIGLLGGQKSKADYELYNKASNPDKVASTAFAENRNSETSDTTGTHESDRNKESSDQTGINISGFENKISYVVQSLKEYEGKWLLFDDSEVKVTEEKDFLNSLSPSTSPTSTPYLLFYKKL
Sequence of Lysosomal acid glucosylceramidase (Homo sapiens) (P04062 whole entry, looked up): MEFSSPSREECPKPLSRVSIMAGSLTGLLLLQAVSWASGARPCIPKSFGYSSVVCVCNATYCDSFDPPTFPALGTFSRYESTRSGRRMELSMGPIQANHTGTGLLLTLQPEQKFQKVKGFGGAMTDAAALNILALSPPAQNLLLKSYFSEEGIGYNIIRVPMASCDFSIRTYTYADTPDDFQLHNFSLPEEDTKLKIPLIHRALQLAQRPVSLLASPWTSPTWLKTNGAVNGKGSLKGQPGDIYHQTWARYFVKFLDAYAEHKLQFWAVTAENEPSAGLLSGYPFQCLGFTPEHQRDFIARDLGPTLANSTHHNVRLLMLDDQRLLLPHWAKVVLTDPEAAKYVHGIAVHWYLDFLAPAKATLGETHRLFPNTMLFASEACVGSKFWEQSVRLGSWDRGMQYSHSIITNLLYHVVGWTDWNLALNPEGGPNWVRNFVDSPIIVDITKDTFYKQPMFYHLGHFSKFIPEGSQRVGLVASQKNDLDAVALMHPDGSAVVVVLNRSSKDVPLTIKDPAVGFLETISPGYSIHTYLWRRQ
Sequence of Cytochrome P450 3A4 (Homo sapiens) (P08684 whole entry, looked up): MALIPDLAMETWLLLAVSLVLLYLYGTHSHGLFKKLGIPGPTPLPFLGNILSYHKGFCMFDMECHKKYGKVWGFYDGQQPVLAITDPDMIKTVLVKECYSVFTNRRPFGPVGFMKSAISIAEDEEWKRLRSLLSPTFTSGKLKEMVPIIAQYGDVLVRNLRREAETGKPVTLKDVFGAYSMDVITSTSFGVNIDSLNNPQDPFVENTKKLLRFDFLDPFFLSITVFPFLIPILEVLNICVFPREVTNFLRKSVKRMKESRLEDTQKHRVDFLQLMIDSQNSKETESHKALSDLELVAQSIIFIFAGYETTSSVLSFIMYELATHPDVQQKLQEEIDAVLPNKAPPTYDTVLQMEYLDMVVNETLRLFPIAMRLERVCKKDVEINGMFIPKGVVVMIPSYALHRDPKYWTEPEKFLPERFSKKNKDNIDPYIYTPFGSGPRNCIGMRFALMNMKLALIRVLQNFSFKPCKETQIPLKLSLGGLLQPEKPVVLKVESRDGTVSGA
Sequence of 3',5'-cyclic-AMP phosphodiesterase 4B (Homo sapiens) (Q07343 whole entry, looked up): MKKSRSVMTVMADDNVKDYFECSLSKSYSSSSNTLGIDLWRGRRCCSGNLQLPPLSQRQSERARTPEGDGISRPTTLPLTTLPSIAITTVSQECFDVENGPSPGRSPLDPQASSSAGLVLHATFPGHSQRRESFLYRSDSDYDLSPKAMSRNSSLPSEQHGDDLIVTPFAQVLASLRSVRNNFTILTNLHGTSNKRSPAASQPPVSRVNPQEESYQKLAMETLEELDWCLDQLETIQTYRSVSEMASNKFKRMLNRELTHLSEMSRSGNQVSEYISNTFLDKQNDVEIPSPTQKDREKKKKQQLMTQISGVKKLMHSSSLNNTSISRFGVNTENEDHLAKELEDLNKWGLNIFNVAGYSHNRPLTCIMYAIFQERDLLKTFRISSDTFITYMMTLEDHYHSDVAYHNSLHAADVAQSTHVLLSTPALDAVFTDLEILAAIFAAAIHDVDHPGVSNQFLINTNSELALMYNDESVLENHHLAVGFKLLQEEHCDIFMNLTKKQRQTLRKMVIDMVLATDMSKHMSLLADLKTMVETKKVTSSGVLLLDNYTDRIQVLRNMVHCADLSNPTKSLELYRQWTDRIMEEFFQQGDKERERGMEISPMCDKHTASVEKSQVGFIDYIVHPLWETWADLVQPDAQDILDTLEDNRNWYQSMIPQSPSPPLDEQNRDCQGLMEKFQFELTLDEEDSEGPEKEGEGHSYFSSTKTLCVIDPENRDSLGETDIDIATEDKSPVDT
Sequence of Dual specificity protein kinase CLK4 (Homo sapiens) (Q9HAZ1 whole entry, looked up): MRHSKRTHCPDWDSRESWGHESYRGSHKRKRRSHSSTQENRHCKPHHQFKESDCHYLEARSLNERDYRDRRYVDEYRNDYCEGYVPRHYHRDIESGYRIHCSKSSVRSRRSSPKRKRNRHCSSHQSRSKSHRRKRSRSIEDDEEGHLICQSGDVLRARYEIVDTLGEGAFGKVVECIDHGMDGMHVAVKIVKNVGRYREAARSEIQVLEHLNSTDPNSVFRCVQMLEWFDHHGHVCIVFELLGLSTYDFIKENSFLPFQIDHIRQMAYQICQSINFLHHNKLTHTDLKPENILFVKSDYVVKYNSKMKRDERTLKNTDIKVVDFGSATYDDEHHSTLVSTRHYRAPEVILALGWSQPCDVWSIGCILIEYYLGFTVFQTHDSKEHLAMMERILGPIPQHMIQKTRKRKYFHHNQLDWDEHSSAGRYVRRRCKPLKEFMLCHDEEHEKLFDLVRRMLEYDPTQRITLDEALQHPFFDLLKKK
Sequence of Cytochrome P450 1A2 (Homo sapiens) (P05177 whole entry, looked up): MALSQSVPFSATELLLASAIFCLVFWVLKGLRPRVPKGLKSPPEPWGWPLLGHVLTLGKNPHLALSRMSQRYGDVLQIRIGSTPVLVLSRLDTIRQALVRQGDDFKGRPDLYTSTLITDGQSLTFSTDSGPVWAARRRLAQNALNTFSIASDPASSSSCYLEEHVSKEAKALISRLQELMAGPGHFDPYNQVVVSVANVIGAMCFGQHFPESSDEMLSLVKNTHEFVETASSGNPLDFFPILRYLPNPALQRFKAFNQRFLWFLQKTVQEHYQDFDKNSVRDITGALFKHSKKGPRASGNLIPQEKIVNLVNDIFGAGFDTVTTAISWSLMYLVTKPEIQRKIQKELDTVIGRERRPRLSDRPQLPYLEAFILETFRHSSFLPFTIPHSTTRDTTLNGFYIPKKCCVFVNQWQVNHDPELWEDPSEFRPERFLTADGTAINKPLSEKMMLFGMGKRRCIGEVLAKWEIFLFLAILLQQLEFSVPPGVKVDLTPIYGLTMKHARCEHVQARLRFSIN

CN(C)c1ccc(-c2nccc(NCCN3CCOCC3)n2)cc1
inactive: Potency [1] > 11.4 µM | activity change, negative = inhibition [2] -7.61% | activity change, negative = inhibition [4] 7.2% | activity, negative = inhibition [5] 11.1% | Potency [6] > 46 µM | Potency [7] | Potency [8] | outcome [9] | activity change, negative = inhibition [10] -20.5% | Potency [11] | Potency [12] | max response [13] 10.1%
-26.5%: max response [10, 22]
-10.5%: max response [10, 21]
active: Potency [3] 1.26 µM

CC(C)(c1cc(Br)c(O)c(Br)c1)c1cc(Br)c(O)c(Br)c1
active: Potency [15] 15.8 µM
inactive: outcome [14] | Potency [8] | Potency [12] | Potency [16] | max response [13] 18.1% and 32.8% and -0.114%

Cc1cccc(CNc2ncnc3ccc(-c4ccccc4CN(C)C)cc23)c1
-10.3%: max response [10, 21]
inactive: Potency [1] > 11.4 µM | activity change, negative = inhibition [2] -7.85% | activity, negative = inhibition [5] -2.09% | Potency [17] > 46 µM | Potency [6] > 46 µM | outcome [14] | outcome [9] | activity change, negative = inhibition [10] 3.56%
-6.74%: max response [10, 22]
active: Potency [12] 0.447 µM

COc1ccc(Oc2ncc3nc(-c4ccccc4)c(=O)n(C4CC4)c3n2)cc1
inactive: Potency [1] > 11.4 µM | activity change, negative = inhibition [2] -15.8% | activity change, negative = inhibition [4] 5.68% | activity, negative = inhibition [5] -1.16% | Potency [17] > 9.22 µM | Potency [6] > 46 µM | outcome [14] | Potency [7] | Potency [12] | max response [13] 12.6%

COc1cccc(Cn2c(=O)c(-c3ccccc3)nc3cnc(N4CCNCC4)nc32)c1
active: Potency [3] 3.16 µM
inactive: Potency [1] > 11.4 µM | Potency [17] > 9.22 µM | Potency [6] > 46 µM | Potency [7] | Potency [8] | activity change, negative = inhibition [10] 4.45% | Potency [18] | Potency [19] | Potency [20] | Potency [11] | Potency [12]
11.2%: max response [10, 22]
8.56%: max response [10, 21]

C=C1CCC[C@]2(C)C[C@H]3OC(=O)[C@H](CNCCc4ccccc4OC)C3CC12 (some centres not stated)
inactive: Potency [16] | max response [13] -12.1%

Cc1nc2cnc(N3CCNCC3)nc2n(Cc2cccs2)c1=O
28.9%: max response [10, 22]
inactive: Potency [1] > 11.4 µM | activity change, negative = inhibition [2] -0.143% | activity change, negative = inhibition [4] 6.53% | activity, negative = inhibition [5] 3.44% | Potency [17] > 9.22 µM | Potency [6] > 46 µM | outcome [14] | Potency [7] | Potency [8] | activity change, negative = inhibition [10] 6.29% | Potency [18] | Potency [20] | Potency [11] | max response [13] 3.08%
24.4%: max response [10, 21]
active: Potency [3] 0.631 µM | Potency [15] 3.16 µM | Potency [16] 25.1 µM
